Test results: PubChem BioAssay (NCATS)
Where “and” joins values, the source holds several entries; their conditions need not be identical. Identical values can stand only once. Inconclusive results are not listed. Where a call stands in place of a potency, no number is given. A number with no mark means an inactive call. Calls of active or inactive are those of the source. Calls follow the shape of the dose curve; as a rule, active = well fitted curve in the direction sought with a large enough effect; inconclusive = small, poorly fitted or top-dose-only effect, or another doubt; inactive = no such curve, though single readings can be large; an effect the other way counts as inactive or inconclusive.

Key:
[1] = Viability qHTS for spleen associated tyrosine kinase inhibitor (SYKi) naive MV4-11 cells (AID 1963823); also: nearly all actives have a fitted effect of over 40% in size
How it was run: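 SYKi-naive MV4-11 AML cells, 500 per well, were exposed to library compounds for 72 hr at 37 C, 5% CO2. Viability was then read by CellTiter-Glo luminescence after 10 min at room temperature.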

[2] = Quantitative highthroughput screen to assess conditional lethalithy of NOMO1 cells grown in RPMI1640 with untreated serum (RPMI+s) (AID 1963876); also: nearly all actives have a fitted effect of over 35% in size
How it was run: (§1)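 Each medium arm—HPLM with 10% dialyzed FBS, or RPMI1640 with 5 mM glucose and 10% untreated or dialyzed FBS—was screened against an 11-point, 3-fold compound titration for 48 h at 37 °C, with CellTiter-Glo luminescence as endpoint.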

[3] = Quantitative highthroughput screen to assess conditional lethalithy of NOMO1 cells grown in RPMI1640 with dialyzed fetal bovine serum (RPMI+ds) (AID 1963877); also: nearly all actives have a fitted effect of over 30% in size; as to Viability: series mostly up to about 46 µM
How it was run: as §1

[4] = Quantitative highthroughput screen to assess conditional lethalithy of NOMO1 cells grown in Human Plasma-Like Medium with dialyzed fetal bovine serum (HPLM+ds) (AID 1963878); also: nearly all actives have a fitted effect of over 35% in size
How it was run: as §1

[5] = Quantitative highthroughput screen to assess conditional lethalithy of P12 Ichikawa cells grown in Human Plasma-Like Medium with dialyzed fetal bovine serum (HPLM+ds) (AID 1963879); settings: Potency: viability; also: nearly all actives have a fitted effect of over 35% in size; as to Viability: series mostly up to about 46 µM
How it was run: as §1

[6] = Quantitative highthroughput screen to assess conditional lethalithy of P12 Ichikawa cells grown in RPMI1640 with dialyzed fetal bovine serum (RPMI+ds) (AID 1963880); settings: Potency: P12-Ichikawa viability; also: nearly all actives have a fitted effect of over 35% in size
How it was run: as §1

[7] = Quantitative highthroughput screen to assess conditional lethalithy of P12 Ichikawa cells grown in RPMI1640 with untreated serum (RPMI+s) (AID 1963881); settings: Potency: viability; also: nearly all actives have a fitted effect of over 35% in size; as to Viability: series mostly up to about 46 µM
How it was run: as §1

[8] = Quantitative highthroughput screen to assess conditional lethalithy of SEM cells grown in Human Plasma-Like Medium with dialyzed fetal bovine serum (HPLM+ds) (AID 1963882); also: nearly all actives have a fitted effect of over 35% in size; as to Viability: series mostly up to about 46 µM
How it was run: as §1

[9] = Quantitative highthroughput screen to assess conditional lethalithy of SEM cells grown in RPMI1640 with unreated serum (RPMI+s) (AID 1963883); also: nearly all actives have a fitted effect of over 35% in size
How it was run: as §1

[10] = Quantitative highthroughput screen to assess conditional lethalithy of SEM cells grown in RPMI1640 with dialyzed fetal bovine serum (RPMI+ds) (AID 1963884); also: nearly all actives have a fitted effect of over 35% in size; as to Viability: series mostly up to about 46 µM
How it was run: as §1

[11] = Cellular viability qHTS for adrenocortical cancer (ACC) cell line SW-13 (AID 1963989); settings: SW-13 ACC cells viability, CellTiter-Glo, 48 h; activity (max response): hits give low values; also: nearly all actives have a fitted effect of over 65% in size;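 as to activity (max response): cells grown in serum-free medium with ITS supplement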
How it was run: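 Viability was read as CellTiter-Glo luminescence after 48 h compound treatment (up to 46 uM final) of SW-13 cells grown serum-free; titration curves were fit with a four-parameter logistic model to give IC50 and efficacy.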

[12] = Cellular viability qHTS for adrenocortical cancer (ACC) cell line NCI-H295R (AID 1963990); also: nearly all actives have a fitted effect of over 60% in size
How it was run: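 CellTiter-Glo ATP luminescence, read 48 h after compound addition, measured viability of NCI-H295R adrenocortical cells grown serum-free with ITS. Final concentrations spanned up to 46 uM. Data normalized to DMSO and doxorubicin, fitted for IC50 and maximal response.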
Potency is read from the fitted curve at half-maximal effect.

For O=C1c2c(O)cc(O)cc2OC(c2ccc(O)c(O)c2)C1O (stereo not given), the Potency [1] was “inactive”, the Potency [2] was “inactive” and the Potency [3] was “inactive”. For the same molecule, the Potency [4] was “inactive”, the Potency [5] was “inactive” and the Potency [6] was “inactive”. The Potency [7] was “inactive”, the Potency [8] was “inactive” and the Potency [9] was “inactive”. For the same molecule, the Potency [10] was “inactive”, the activity (max response) [11] was -4.92% and the Potency [12] was “inactive”.
In the case of O=C(Nc1cccc(Cl)c1)Nc1ncc(CCNc2ncnc3ccsc23)s1, the Potency [1] is reported as 20.6 nM (active), the Potency [2] is reported as 296 nM (active) and the Potency [3] is reported as 332 nM (active). The Potency [4] was 105 nM (active), the Potency [7] was 418 nM (active) and the Potency [11] was 28200 nM (active). For the same molecule, the Potency [12] was 3550 nM (active).
With CCCOc1ccc(C(=O)OCCN(CC)CC)cc1N the Potency [1] was “inactive”, the Potency [2] was “inactive” and the Potency [3] was “inactive”. For the same molecule, the Potency [4] was “inactive”, the Potency [5] was “inactive” and the Potency [6] was “inactive”. The Potency [7] was “inactive”, the Potency [8] was “inactive” and the Potency [9] was “inactive”. The Potency [10] was “inactive”, the activity (max response) [11] was -2.3% and -19.7% and the Potency [12] was “inactive”.
With CC[C@@]1(O)C(=O)OCc2c1cc1n(c2=O)Cc2cc3cc(O)ccc3nc2-1 the Potency [1] was 18.6 nM (active), the Potency [2] was 118 nM (active) and the Potency [3] was 148 nM (active). The Potency [4] was 83.3 nM (active), the Potency [5] was 33.2 nM (active) and the Potency [6] was 29.6 nM (active). For the same molecule, the Potency [7] was 29.6 nM (active), the Potency [8] was 52.6 nM (active) and the Potency [9] was 41.8 nM (active). The Potency [10] was 46.9 nM (active), the Potency [11] was 224 nM (active) and the Potency [12] was 1580 nM (active).
In the case of Cc1nccn1CC1CCc2c(c3ccccc3n2C)C1=O (stereo not given), the Potency [1] is reported as “inactive”, the Potency [2] is reported as “inactive” and the Potency [3] is reported as “inactive”. For the same molecule, the Potency [5] was “inactive”, the Potency [6] was “inactive” and the Potency [7] was “inactive”. The Potency [8] was “inactive”, the Potency [9] was “inactive” and the Potency [10] was “inactive”. The activity (max response) [11] was -14.2% and the Potency [12] was “inactive”.
With CN(C)c1cccc(-c2c3c(=O)n(-c4ccccc4Cl)[nH]c3cc(=O)n2C)c1 the Potency [1] was “inactive”, the Potency [2] was 933 nM (active) and the Potency [3] was 831 nM (active). The Potency [4] was 588 nM (active), the Potency [6] was 1170 nM (active) and the Potency [7] was 1050 nM (active). The Potency [8] was 1050 nM (active), the Potency [9] was 1050 nM (active) and the Potency [10] was 831 nM (active). The activity (max response) [11] was -1.86% and the Potency [12] was “inactive”.
